Test [1] in a line: antimalarial activity against Dd2 strain (AID 2302;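 active means growth inhibition above 50% at the single 2 µM test dose, taken to imply half-maximal potency below 2 µM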;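 further: 0% = DMSO untreated growth and 100% = chloroquine plus artemisinin killed control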). Particulars: P. falciparum Dd2 in RBCs, LDH growth readout, 72 h; at 2 µM; active compounds read high.
Test [2] is described as follows: human hepatoma cell viability loss – ATP luminescence, cytotoxicity control for P. falciparum antimalarial project, primary screen (AID 2303;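 active means inhibition above 50%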;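 further: 0% = DMSO wells and 100% = digitonin-killed cells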). Particulars: HepG2 viability, 24-48 h, at 10 µM, active compounds read high.
For test [3], the target named is L-lactate dehydrogenase (Plasmodium falciparum (isolate CDC / Honduras)) (UniProt Q27743). Kind of test: PfLDH activity inhibition – cell lysate, 3D7 strain, counter-screen for P. falciparum growth inhibition project (AID 2304).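 Further: 0% = vehicle and 100% = reference inhibitor.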 Particulars: P. falciparum 3D7 crude extract, LDH APAD/NBT absorbance; at 2 µM; active compounds read high.
L-lactate dehydrogenase (Plasmodium falciparum (isolate CDC / Honduras)), sequence (Q27743 whole entry, looked up): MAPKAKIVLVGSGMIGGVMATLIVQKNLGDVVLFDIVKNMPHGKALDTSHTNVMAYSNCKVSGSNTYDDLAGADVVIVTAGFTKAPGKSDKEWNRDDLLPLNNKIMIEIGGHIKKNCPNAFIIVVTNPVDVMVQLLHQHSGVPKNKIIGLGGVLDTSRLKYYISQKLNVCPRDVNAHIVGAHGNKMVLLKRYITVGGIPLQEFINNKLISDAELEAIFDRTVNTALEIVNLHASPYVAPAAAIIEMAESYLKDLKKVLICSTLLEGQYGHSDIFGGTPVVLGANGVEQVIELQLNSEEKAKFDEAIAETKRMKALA
Test [4] is described as follows: inhibition of 3D7 malaria parasite growth – strain 3D7 (AID 2306).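 Further: 0% = DMSO wells and 100% = chloroquine plus artemisinin control wells.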 Particulars: P. falciparum 3D7 erythrocytic growth, LDH absorbance, 72 h; at 2 µM; active compounds read high.
In test [5] the target is Calcium-dependent protein kinase 1 (Plasmodium falciparum (isolate 3D7)) (UniProt P62344). Kind of test: PfCDPK1 kinase inhibitors, biochemical, TCAMS library (AID 1159585; cut-off not given, nearly all actives have IC50 up to about 0.98 µM;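 further: inhibitors leave more ATP so luminescence rises with inhibition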). Particulars: recombinant PfCDPK1, Kinase-Glo ATP depletion luminescence. Background: In Kinase-Glo more light means more ATP remaining.
Calcium-dependent protein kinase 1 (Plasmodium falciparum (isolate 3D7)), sequence (P62344 whole entry, looked up): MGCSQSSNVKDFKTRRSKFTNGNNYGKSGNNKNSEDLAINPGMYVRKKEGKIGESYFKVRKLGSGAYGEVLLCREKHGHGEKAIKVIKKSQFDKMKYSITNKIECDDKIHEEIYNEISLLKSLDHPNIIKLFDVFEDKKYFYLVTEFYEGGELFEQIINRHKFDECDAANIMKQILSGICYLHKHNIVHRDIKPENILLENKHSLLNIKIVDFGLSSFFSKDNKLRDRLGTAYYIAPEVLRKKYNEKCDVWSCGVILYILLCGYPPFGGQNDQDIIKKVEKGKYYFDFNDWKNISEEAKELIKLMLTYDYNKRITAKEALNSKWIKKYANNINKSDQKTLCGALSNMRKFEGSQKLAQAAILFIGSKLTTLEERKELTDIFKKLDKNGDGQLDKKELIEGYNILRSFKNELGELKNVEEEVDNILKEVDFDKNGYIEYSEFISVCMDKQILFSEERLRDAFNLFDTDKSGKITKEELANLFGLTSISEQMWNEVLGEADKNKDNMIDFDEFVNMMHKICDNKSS
The target of test [6] is Plasmodium falciparum protein kinase 6 (PK6, PF3D7_1337100) (UniProt Q8IDW1). Kind of test: PfPK6 kinase inhibitors, biochemical, TCAMS library (AID 1159586). Particulars: recombinant PfPK6, Kinase-Glo ATP depletion luminescence.
Plasmodium falciparum protein kinase 6 (PK6, PF3D7_1337100), sequence (Q8IDW1 1-305): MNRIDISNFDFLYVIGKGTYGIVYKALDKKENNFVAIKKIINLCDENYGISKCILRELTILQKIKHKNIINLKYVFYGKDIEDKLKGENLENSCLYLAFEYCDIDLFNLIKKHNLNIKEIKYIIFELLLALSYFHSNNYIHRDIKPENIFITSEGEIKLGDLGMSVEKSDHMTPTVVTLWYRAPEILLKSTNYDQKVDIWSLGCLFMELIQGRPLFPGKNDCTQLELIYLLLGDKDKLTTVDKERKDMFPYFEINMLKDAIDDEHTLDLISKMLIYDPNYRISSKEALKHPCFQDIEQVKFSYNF
The target in test [7] is Protein kinase 7 (PK7), Plasmodium falciparum 3D7 (PF3D7_0213400) (UniProt Q7YTF7). Kind of test: inhibition of Plasmodium PK7 catalytic activity – biochemical, TCAMS antimalarial set, Kinase-Glo luminescence (AID 1159587). Particulars: recombinant PfPK7, Kinase-Glo ATP depletion luminescence.
Protein kinase 7 (PK7), Plasmodium falciparum 3D7 (PF3D7_0213400), sequence (Q7YTF7 1-343): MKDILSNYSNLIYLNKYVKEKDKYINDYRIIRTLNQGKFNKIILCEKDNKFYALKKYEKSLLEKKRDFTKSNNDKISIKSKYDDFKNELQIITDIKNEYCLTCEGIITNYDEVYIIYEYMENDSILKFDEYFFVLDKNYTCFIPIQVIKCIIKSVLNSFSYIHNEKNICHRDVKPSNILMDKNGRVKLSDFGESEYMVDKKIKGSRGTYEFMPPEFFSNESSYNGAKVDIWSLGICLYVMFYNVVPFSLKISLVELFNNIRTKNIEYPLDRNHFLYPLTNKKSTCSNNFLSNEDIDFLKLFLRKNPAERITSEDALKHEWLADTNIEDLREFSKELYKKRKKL
Test [8] deals with Calcium-dependent protein kinase 4 (Plasmodium falciparum (isolate 3D7)) (UniProt Q8IBS5). Briefly: PfCDPK4 kinase inhibitors, biochemical, TCAMS library (AID 1159588; cut-off not given, nearly all actives have IC50 up to about 0.91 µM). Particulars: recombinant PfCDPK4, Kinase-Glo ATP depletion luminescence.
Calcium-dependent protein kinase 4 (Plasmodium falciparum (isolate 3D7)), sequence (Q8IBS5 whole entry, looked up): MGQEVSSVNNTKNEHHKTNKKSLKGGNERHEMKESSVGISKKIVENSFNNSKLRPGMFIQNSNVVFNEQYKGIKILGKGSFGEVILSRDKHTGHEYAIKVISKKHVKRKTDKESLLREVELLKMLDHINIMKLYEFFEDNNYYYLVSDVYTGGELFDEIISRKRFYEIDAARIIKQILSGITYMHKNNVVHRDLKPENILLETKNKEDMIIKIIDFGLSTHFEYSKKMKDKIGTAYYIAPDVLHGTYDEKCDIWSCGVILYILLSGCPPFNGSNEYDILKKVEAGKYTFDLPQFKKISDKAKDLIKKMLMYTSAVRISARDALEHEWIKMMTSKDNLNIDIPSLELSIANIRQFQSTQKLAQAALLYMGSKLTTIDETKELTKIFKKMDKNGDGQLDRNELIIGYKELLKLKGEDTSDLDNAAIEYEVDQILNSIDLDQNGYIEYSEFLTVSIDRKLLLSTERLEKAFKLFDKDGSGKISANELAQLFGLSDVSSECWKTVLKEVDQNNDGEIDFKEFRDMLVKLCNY

Structures are written as SMILES. Unmarked numbers belong to inactive results. For some of these results: Measured potencies and affinities stand elsewhere. The source made the active and inactive calls. Unless noted, how the calls were made is not given here.

In general, inhibition refers to the change of the read-out against control, counted positive when it falls. Take `Clc1ccc(Cl)c2[nH]c(CNCCCNc3nc4ccccc4[nH]3)cc12`: the values for the growth inhibition in test [1] and in test [4] were 39% and 100% (active), respectively. Besides, the inhibition in test [2] was 88% (active); in test [3] it was -6%. The result in test [5], in test [6], in test [7] and in test [8] was inactive.

Turning to `O=C(NCC1CC1)C1Cc2c([nH]c3ccc(Br)cc23)C2(CCN(CCc3ccccc3)CC2)N1` (stereo not given), the growth inhibition is 25% in test [1] and 88% (active) in test [4]. Also, the inhibition is 14% in test [2] and 1% in test [3]. In addition, the outcome in test [5], in test [6], in test [7] and in test [8] was inactive.

On to `Cc1cc(NC(=O)c2cc(S(=O)(=O)N3CCCCC3)ccc2C)no1`, for which the growth inhibition in test [1] was 29%; in test [4], 95% (active). For the same molecule, the inhibition in test [2] and in test [3] was -7% each time. Besides, the outcome in test [5], in test [6], in test [7] and in test [8] was inactive.

Take `Cc1nc(-c2ccc(-c3ccc(C(=O)Nc4ccc(I)c(OCCN5CCCC5)c4)cc3)c(C)c2)no1`: the growth inhibition was 35% in test [1] and 95% (active) in test [4]. Besides, the inhibition is 96% (active) in test [2] and -1% in test [3]. Further, the outcome in test [5], in test [6], in test [7] and in test [8] was inactive.

For `OC1CCCN(Cc2cccc(-c3ccc(-c4nc5ccc(F)cc5[nH]4)cc3)c2)C1` (stereo not given), the growth inhibition is 42% in test [1] and 101% (active) in test [4]. The inhibition in test [2] is 16%; in test [3], -4%. Moreover, the outcome in test [5], in test [6], in test [7] and in test [8] was inactive.

For `Cc1nnc2sc(-c3cccc(NC(=O)c4ccc(N5CCCCC5)c([N+](=O)[O-])c4)c3)nn12`, the growth inhibition in test [1] is 20%; in test [4] it was 87% (active). For the same molecule, the inhibition is 3% in test [2] and -3% in test [3]. Further, the outcome in test [5], in test [6], in test [7] and in test [8] was inactive.

Regarding `CCCCc1cc(NCc2ccncc2)nc(Nc2ccc(C)cc2)n1`, the results for the growth inhibition in test [1] and in test [4] were 59% (active) and 101% (active), respectively. The inhibition was 7% in test [2] and -4% in test [3]. The outcome in test [5], in test [6], in test [7] and in test [8] was inactive.

Take `O=C(c1cc(-c2cccs2)[nH]n1)N1CCN(S(=O)(=O)c2ccc(Br)cc2)CC1`: the growth inhibition in test [1] is 95% (active); in test [4] it was 93% (active). For the same molecule, the inhibition in test [2] was -6%; in test [3], 3%. Moreover, the result in test [5], in test [6], in test [7] and in test [8] was inactive.

For the molecule `Cc1ccc(C(O)CNc2ccnc(Nc3cccc(-c4csc(C)n4)c3)n2)cc1` (stereo not given), the results for the growth inhibition in test [1] and in test [4] were 31% and 92% (active), respectively. The inhibition in test [2] is 17%; in test [3] it was -2%. For the same molecule, the outcome in test [5], in test [6], in test [7] and in test [8] was inactive.

Take `CCCCNC(=O)[C@H](CC1CCCCC1)NC(=O)c1ccc(O)c(-c2ccc(OC)cc2)c1`: the growth inhibition was 12% in test [1] and 89% (active) in test [4]. The inhibition in test [2] was -8%; in test [3], 5%. Also, the result in test [5], in test [6], in test [7] and in test [8] was inactive.

Turning to `COc1ccc(-c2ccc(CNC3Cc4ccccc4C3)cc2)cc1S(=O)(=O)NCCN1CCCC1`, the figures for the growth inhibition in test [1] and in test [4] were 99% (active) and 100% (active), respectively. Besides, the inhibition is 30% in test [2] and 3% in test [3]. The result in test [5], in test [6], in test [7] and in test [8] was inactive.

With `Cc1ccc2c(NN=CC=Cc3ccccc3)cc(C)nc2c1`, the growth inhibition is 13% in test [1] and 92% (active) in test [4]. Besides, the inhibition is 3% in test [2] and 6% in test [3]. Moreover, the result in test [5], in test [6], in test [7] and in test [8] was inactive.

For the molecule `COc1ccc(NCc2cccc(-c3cccc(CNCCc4ccccc4)c3)c2)cc1`, the growth inhibition in test [1] was 14%; in test [4], 96% (active). The inhibition was 41% in test [2] and 0% in test [3]. Also, the outcome in test [5], in test [6], in test [7] and in test [8] was inactive.

In the case of `O=C(Nc1cccc(CN2CCCN(Cc3ccc4c(c3)OCO4)CC2)c1)c1ccc(-c2ccccc2)cc1`, the growth inhibition was 19% in test [1] and 90% (active) in test [4]. For the same molecule, the results for the inhibition in test [2] and in test [3] were 48% and -10%, respectively. The result in test [5], in test [6], in test [7] and in test [8] was inactive.

For the molecule `NS(=O)(=O)c1cccc(-c2ccc3c(=O)[nH]cnc3c2)c1`, the growth inhibition was 100% (active) in test [1] and 99% (active) in test [4]. In addition, the figures for the inhibition in test [2] and in test [3] were 6% and 4%, respectively. Also, the outcome in test [5], in test [6], in test [7] and in test [8] was inactive.

Consider `CC(C)c1ccc(N2CCN(CCCCNC(=O)c3ccc(NC(=O)c4cc(Cl)cc(Cl)c4)cc3)CC2)cc1`, for which the results for the growth inhibition in test [1] and in test [4] were 86% (active) and 101% (active), respectively. Besides, the figures for the inhibition in test [2] and in test [3] were 12% and 8%, respectively. In addition, the outcome in test [5], in test [6], in test [7] and in test [8] was inactive.

For the molecule `Cc1c(Oc2ccc(-n3ccnc3)cc2)ncnc1N1CCC2(CC1)CNCc1ccccc12`, the growth inhibition in test [1] was 58% (active); in test [4], 95% (active). In addition, the inhibition in test [2] is 26%; in test [3], -3%. The outcome in test [5], in test [6], in test [7] and in test [8] was inactive.

With `COc1ccc(CN2C(=S)N(Cc3ccccc3)C(=O)C2CC(=O)Nc2ccccc2)cc1OC` (stereo not given), the results for the growth inhibition in test [1] and in test [4] were 73% (active) and 96% (active), respectively. Further, the figures for the inhibition in test [2] and in test [3] were 6% and -2%, respectively. Besides, the outcome in test [5], in test [6], in test [7] and in test [8] was inactive.

For the molecule `CCOCc1cnc(C)nc1NCC(=O)c1c(C)[nH]c2cc(C)ccc12`, the growth inhibition is 76% (active) in test [1] and 89% (active) in test [4]. The inhibition was 8% in test [2] and 4% in test [3]. In addition, the result in test [5], in test [6], in test [7] and in test [8] was inactive.

On to `Cc1ccc(OCC2CCN(c3ncc(C(=O)NCCCN4CCCC4=O)cc3Cl)CC2)cc1`, for which the figures for the growth inhibition in test [1] and in test [4] were 71% (active) and 94% (active), respectively. For the same molecule, the values for the inhibition in test [2] and in test [3] were 7% and 0%, respectively. The result in test [5], in test [6], in test [7] and in test [8] was inactive.

For the origin of these results see PubChem BioAssay.
